By inhibition is commonly meant the relative decrease from the control value, in per cent. In general, IC50 refers to the concentration at which inhibition is half-maximal.

Structures are written as SMILES. Out of some 2,400 compounds screened, about 1,400 (58%) were called active. The set was probably picked from earlier hits. The list shows a part of the results. A number with no mark means an inactive call.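 The calls were made as follows: active = inhibition of 30% or more at any tested dose; inconclusive = primary hits over the limit that were never retested; inactive = the rest.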

This assay can be described thus: ADP Hunter readout inhibition without MgcRacGAP – biochemical, coupled enzyme counter-screen, artefact control for MgcRacGAP inhibitor project, dose response (AID 624351).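 Also: signal is the ADP detection kit reading of free GDP without any GAP enzyme.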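 As to inhibition: 0% = median positive control wells and 100% = median negative control wells.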 As to conditions: fluorescence, no MgcRacGAP; series mostly up to 80 µM; inhibition: at the top concentration. Background: The purpose of a counterscreen is to sort out artefacts and off-target activity.
Turning to `COc1cc(CNCCNC(=O)c2nonc2N)ccc1OCc1ccc(Cl)cc1`, the “inhibition” value was 3.53%.

Consider `COc1ccc(CN(C)CCc2ccccn2)c(OC)c1OC`, for which the “inhibition” value was 18.1%. As for `CCN(CC)S(=O)(=O)c1cccc(NC(=O)CNC2CCCCCC2)c1`, the “inhibition” value is 23%.

`Cc1cc(NCCCCCCCNc2cc(C)nc3cc([N+](=O)[O-])ccc23)c2ccc([N+](=O)[O-])cc2n1`: the “inhibition” value was 20.3%. Take `O=C1C=CC(=O)c2c(O)c(N3CCN(CCOCCO)CC3)c(Br)c(O)c21`: the “inhibition” value was -3.44%. Same read-out and setting: as for `COc1ccc(CN2CCN(Cc3c[nH]c4ccccc34)CC2)c(OC)c1`, the figure is 21.2%.

Regarding `COc1cc(/C=C/C(=O)OCC(=O)N(CC(C)C)c2c(N)n(Cc3ccccc3)c(=O)[nH]c2=O)ccc1O`, the half-maximal inhibitory concentration (IC50) is 61.2 µM (active).

As for `O=[N+]([O-])c1ccc(Sc2cccc3cccnc23)c([N+](=O)[O-])c1`, the “inhibition” value is 5.21%.

Take `CC(=O)Nc1ccc(OC(=O)c2cc3ccccc3oc2=O)cc1`: the “inhibition” value is 13.8%. Still for that read-out and setting: as for `C#CCOCCOCCOCCNc1nc(N2CCN(C(=O)[C@H](CCCCN)n3cc(CN)nn3)CC2)nc(N2CCN(C(=O)[C@H](CCCCN)n3cc(CN)nn3)CC2)n1`, the figure is 3.07%. Take `Oc1ccc(Br)cc1C=Nc1ccc2c3c(cccc13)CC2`: the IC50 was 79.9 µM (active). Still for that read-out and setting: as for `S=c1[nH]nc2ccccn12`, the figure is 24 µM (active). With `CC(=O)Nc1n[nH]c(=S)s1`, the 50% inhibitory concentration (IC50) was 48.7 µM (active). The same measure, in the same setting: the figure for `COc1cc(/C=N\NC(=O)c2ccc(Cn3nc([N+](=O)[O-])c(Cl)c3C)o2)ccc1O` is 33.9 µM (active).

On to `CCOc1cc(/C=C/c2cccc[n+]2C)ccc1O`, for which the IC50 is 27.2 µM (active).

With `COc1ccccc1CN1CCN(Cc2cc(OC)c(OC)cc2OC)CC1`, the “inhibition” value is 22.1%.

`CC(C)(C)c1cc(Cl)ccc1OCCOCCN1CCCC1`: the “inhibition” value was 18.9%. As for `CC1(C)CC(NC(=O)N2c3ccccc3Sc3ccccc32)CC(C)(C)N1`, the “inhibition” value is 8.31%.

For the compound `O=C(C1=C(O)C(=O)N(c2nc3ccc(Cl)cc3s2)C1c1ccco1)c1ccco1` (centres undefined), the “inhibition” value was 4.28%. As for `Oc1ccc(Cc2ccc(Cl)cc2)c(O)c1`, the IC50 was 78 µM (active). On to `CN1C(=O)/C(=C/C=C2\SCCN2C)N(C)C1=S`, for which the IC50 is 26.6 µM (active). With `Nc1ccc2c(c1)Nc1ccccc1CC2`, the 50% inhibitory concentration (IC50) was 37.8 µM (active). As for `CN(C)c1ccc(NC(=O)COC(=O)c2ccc3c(c2)OCO3)cc1`, the half-maximal inhibitory concentration (IC50) is 67 µM (active). For `CCOC(=O)c1c(N)sc2c(O)c(Br)ccc12`, the 50% inhibitory concentration (IC50) is 58.1 µM (active). Turning to `Clc1ccccc1-c1nc(/C=N/N2CCOCC2)c2ccccn12`, the half-inhibitory concentration (IC50) was 44 µM (active).

Regarding `Cc1cccc(N2C(S)=C(C#N)C(=O)NC2c2cccs2)c1` (centres undefined), the “inhibition” value was 6.48%. For `CCn1c(/C=C/c2ccc(O)cc2)nc2ccccc2c1=O`, the IC50 is 44.8 µM (active).

On to `CCOc1cc(/C=C2\SC(N)=NC2=O)ccc1O`, for which the half-maximal inhibitory concentration (IC50) is 55.5 µM (active). For `CCOc1ccc(C2NC(=O)C(C#N)=C(S)N2c2ccc(OC)cc2)cc1OC` (centres undefined), the “inhibition” value was 2.78%.

`COc1cc(/C=N/N=C2/SCC(=O)N2c2ccc(O)cc2)ccc1O`: the IC50 was 48.1 µM (active). Same read-out and setting: as for `CCOc1cc(/C=N/NC(=O)CCCC(=O)NC2CCCCC2)ccc1O`, the figure is 62.2 µM (active). For the compound `COc1ccc(OC)c(CN2CCN(Cc3ccc(OC)c(OC)c3OC)CC2)c1`, the “inhibition” value was 28.4%. As for `CCOC(=O)C(NC(=O)N(C)C)(Nc1sc(C)c(CC)c1C#N)C(F)(F)F` (centres undefined), the “inhibition” value was 26.6%. Take `O=C(CCc1ccc(O)c(O)c1)N/N=C/c1ccc2c(c1)OCO2`: the “inhibition” value was 9.28%. Consider `COc1cc(/C=C/C(=O)OCC(=O)NCCC2=CCCCC2)ccc1O`, for which the IC50 was 51.8 µM (active).

For the compound `Oc1ccc2c(ccc3[nH]cnc32)c1`, the 50% inhibitory concentration (IC50) was 42.6 µM (active). Take `COc1cc2oc(-c3ccc(O)cc3)cc(=O)c2c(OC)c1O`: the IC50 was 21.9 µM (active). On to `CCN(CC)c1ccc(NC(=O)CCN2C(=O)c3ccccc3S2(=O)=O)c(C)c1`, for which the “inhibition” value was 12.5%.

With `Nc1ccccc1Nc1cccc(C(F)(F)F)c1`, the IC50 is 78.3 µM (active). As to `CCCCn1c(SCC(=O)c2ccc(O)c(O)c2)nc2ccsc2c1=O`, the half-inhibitory concentration (IC50) is 45.9 µM (active). Regarding `COc1ccc(S(=O)(=O)N2CCC(N3CCN(Cc4ccccc4)CC3)CC2)cc1`, the “inhibition” value is 24.6%. In the case of `COc1cc(/C=N/NC(=S)Nc2cccc(S(=O)(=O)N(C)C)c2)ccc1O`, the IC50 was 27.7 µM (active). Take `Cc1cc(/C=C2\SC(=S)NC2=O)c(C)[nH]1`: the “inhibition” value is 10.3%. Regarding `CN(C)CCCn1c(SCc2ccc(Cl)cc2)nnc1-c1ccncc1`, the “inhibition” value was 13%. The same measure, in the same setting: the figure for `COc1ccccc1/C=C1/C(=O)N(c2ccccc2)N=C1C` is -0.06%. As to `CCCS(=O)(=O)N1CCN(C2CCC(C)CC2)CC1` (centres undefined), the “inhibition” value is 15.8%. `CCCS(=O)(=O)N1CCN(CC2CC3C=CC2C3)CC1` (centres undefined): the “inhibition” value is 14.7%.

As to `COc1ccc(Nc2ccc3ccccc3c2)cc1`, the 50% inhibitory concentration (IC50) is 66.9 µM (active). The same measure, in the same setting: the figure for `CCn1c(C)nc2cc(C(=O)N/N=C/c3ccc(O)cc3)ccc21` is 81.6 µM (active). On to `N#CC1=C(S)N(c2ccc(F)cc2)C2(CCCCC2)NC1=O`, for which the “inhibition” value is 0.96%. Take `COc1cc(/C=N\NC(=O)CNC(=O)c2cccc([N+](=O)[O-])c2)ccc1O`: the IC50 is 18.4 µM (active).

In the case of `COc1cc(/C=N/n2c(C)nc3ccccc3c2=O)ccc1O`, the half-inhibitory concentration (IC50) is 43.1 µM (active).

For `C/C(CC(=O)Nc1ccc(N(C)C)cc1)=N\NC(=O)c1ccc([N+](=O)[O-])cc1Cl`, the 50% inhibitory concentration (IC50) was 61.6 µM (active). On the same count and under the same terms, as for `COc1cc(NCCC(=O)c2cccs2)c(OC)cc1Cl`, the figure is 58.1 µM (active).

Values taken from PubChem BioAssay AID624351 (Southern Research Specialized Biocontainment Screening …, 2012).
